Measured values from PubChem BioAssay (NCATS).
Results filed as inconclusive are left out. Activity calls are given as the source filed them. Calls follow the shape of the dose curve; as a rule, active = well fitted curve in the direction sought with a large enough effect; inconclusive = small, poorly fitted or top-dose-only effect, or another doubt; inactive = no such curve, though single readings can be large; an effect the other way counts as inactive or inconclusive.

What was measured:
[1] = qHTS assay for measurement of the activity of small molecule inhibitors on Zika virus induced Caspase-3 activity in human iPSC derived neural progenitor cells (hNPCs) (AID 1224857); also: nearly all actives have a fitted effect of over 65% in size
How it was run: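 Values are percent inhibition of virus-induced caspase-3/7 signal, scaled between uninfected cells and ZIKV-infected cells. Infection used 2 FFU/cell for 6 h after 1 h compound exposure.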

[2] = qHTS assay for measurement of the activity of small molecule inhibitors on Zika virus induced Caspase-3 activity in human astrocytoma cells (AID 1224859)
How it was run: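 Compound added 1 h pre-infection; ZIKV 2 FFU/cell on SNB-19 cells, 6 h, 37 C/5% CO2. Caspase-Glo 3/7 luminescence; values as % inhibition of ZIKV-induced caspase activity.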

[3] = qHTS assay to identify small molecule inhibitors of chordoma cells - UCH-1 (AID 1259355); also: nearly all actives have a fitted effect of over 55% in size
How it was run: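 Cells (800/well) were seeded and left overnight at 37 C, 5% CO2, then treated with drugs at 15 concentrations plus a combination mix of auranofin, camptothecin, doxorubicin, rubitecan and topotecan. Viability after 48hr was read by CellTiter-Glo luminescence.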

[4] = qHTS assay to identify small molecule inhibitors of chordoma cells - UCH-2 (AID 1259356); also: series mostly up to about 46 µM
[5] = P-glycoprotein substrates identified in KB-8-5-11 adenocarcinoma cell line, qHTS therapeutic library screen (AID 1346987); details: outcome: dose series up to 44.5 µM; also: series mostly up to about 44 µM; nearly all actives have a fitted effect of over 65% in size
How it was run: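 KB-8-5-11, a colchicine-selected P-gp-overexpressing KB-3-1 subline, was grown without colchicine for the assay. Cells were seeded at 500 cells/well, dosed in concentration-response and incubated 72 h at 37 degree C, 5% CO2. Viability was read by CellTiter-Glo luminescence.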

[6] = NS1 protein of Zika virus - qHTS assay to identify small molecule inhibitors in human HEK 293 cells (AID 1347053); also: series mostly up to about 46 µM; nearly all actives have a fitted effect of over 55% in size
How it was run: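 HEK 293 cells, seeded 20 h at 37 C, were pretreated with compound 1 h, then infected with ZIKV MR766 (MOI = 0.5) for 24 h. NS1 was read by TR-FRET with two anti-NS1 antibodies, normalized to uninfected and infected wells.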

[7] = qHTS of pediatric cancer cell lines to identify multiple opportunities for drug repurposing: Primary screen for TC32 cells (AID 1347089); also: nearly all actives have a fitted effect of over 60% in size
How it was run: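 Measured quantity: luminescence from CellTiter-Glo, reflecting metabolically active TC32 cells following 48 h of compound. Curves came straight from multi-point titrations, with 8 or 11 points in primary and 11 in confirmatory screening.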

[8] = qHTS of pediatric cancer cell lines to identify multiple opportunities for drug repurposing: Primary screen for DAOY cells (AID 1347090); also: series mostly up to about 46 µM; nearly all actives have a fitted effect of over 55% in size
How it was run: (§1)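 Viability measured as metabolically active cells via CellTiter-Glo luminescence following 48 hours of compound exposure, 11-point dilutions in confirmatory testing. 500-1,000 cells/well plated 5 hours before dosing; controls were DMSO and 2.3 µM bortezomib.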

[9] = qHTS of pediatric cancer cell lines to identify multiple opportunities for drug repurposing: Primary screen for SJ-GBM2 cells (AID 1347091)
How it was run: as §1

[10] = qHTS of pediatric cancer cell lines to identify multiple opportunities for drug repurposing: Primary screen for A673 cells (AID 1347092); also: nearly all actives have a fitted effect of over 45% in size
How it was run: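 Cells are plated, rested 5 h, dosed by pintool, incubated 48 h, then lysed with CellTiter-Glo and read by luminescence. DMSO is the neutral control; bortezomib at 2.3 uM final is the positive control.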

[11] = qHTS of pediatric cancer cell lines to identify multiple opportunities for drug repurposing: Primary screen for SK-N-MC cells (AID 1347093); also: series mostly up to about 46 µM
How it was run: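 Metabolically active cells were quantified by ATP-dependent luminescence (CellTiter-Glo, 15 min at room temperature) following 48 h treatment. Cells had been plated at 500-1,000 per well and settled for 5 h beforehand.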

[12] = qHTS of pediatric cancer cell lines to identify multiple opportunities for drug repurposing: Primary screen for BT-37 cells (AID 1347094); also: series mostly up to about 57 µM
How it was run: (§2)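 500-1,000 cells/well; 5 h pre-incubation 37 °C/5% CO2; compound pinned; 48 h; CellTiter-Glo, 15 min RT; luminescence. MIPE 11-pt from 0.78 nM, NPC 8-pt from 0.59 nM final. Bortezomib 2.3 µM final as positive control.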

[13] = qHTS of pediatric cancer cell lines to identify multiple opportunities for drug repurposing: Primary screen for NB-EBc1 cells (AID 1347095)
How it was run: as §2

[14] = qHTS of pediatric cancer cell lines to identify multiple opportunities for drug repurposing: Primary screen for U-2 OS cells (AID 1347096); also: nearly all actives have a fitted effect of over 50% in size
How it was run: (§3)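 Viability after 48 h compound treatment at 37C, 500-1,000 cells/well, read as ATP luminescence with CellTiter-Glo. Primary screens used 11-point (MIPE, 0.78 nM-46 µM) or 8-point (NPC, 0.59 nM-46 µM) final concentrations; follow-up screens used 11-point dilutions.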

[15] = qHTS of pediatric cancer cell lines to identify multiple opportunities for drug repurposing: Primary screen for Saos-2 cells (AID 1347097); also: nearly all actives have a fitted effect of over 40% in size
How it was run: as §2

[16] = qHTS of pediatric cancer cell lines to identify multiple opportunities for drug repurposing: Primary screen for SK-N-SH cells (AID 1347098);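 also: DMSO served as neutral control and bortezomib at 2.3 µM as positive control; nearly all actives have a fitted effect of over 65% in size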
How it was run: (§4)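 Cells (500-1,000/well) rested 5 h, then received compounds for 48 h; metabolically active cells were measured by CellTiter-Glo luminescence. Final concentrations spanned up to 46 µM (MIPE, 11-point) or 0.59 nM-46 µM (NPC, 8-point) in primary screens, 11-point in follow-ups.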

[17] = qHTS of pediatric cancer cell lines to identify multiple opportunities for drug repurposing: Primary screen for NB1643 cells (AID 1347099); also: nearly all actives have a fitted effect of over 50% in size
How it was run: as §2

[18] = qHTS of pediatric cancer cell lines to identify multiple opportunities for drug repurposing: Primary screen for LAN-5 cells (AID 1347100)
How it was run: as §3

[19] = qHTS of pediatric cancer cell lines to identify multiple opportunities for drug repurposing: Primary screen for BT-12 cells (AID 1347101); also: nearly all actives have a fitted effect of over 25% in size
How it was run: as §4

Measured: Potency

C/C=C1\[C@H]2C=C(C)C[C@]1(N)c1ccc(=O)[nH]c1C2
inactive: all assays above

CC(=O)N(CC(O)CO)c1c(I)c(C(=O)NCC(O)CO)c(I)c(C(=O)NCC(O)CO)c1I (stereo unspecified)
inactive: all assays above

Cc1c(N(C)C)c(=O)n(-c2ccccc2)n1C
not listed: [19]
inactive: all other assays above

Nc1ccc(S(=O)(=O)c2ccc(N)cc2)cc1
inactive: all assays above

COc1ccc(C(=O)N2CCN(CC(=O)N3CCOCC3)CC2)cc1
inactive: all assays above

CC(C)=CCC[C@@](C)(O)[C@H]1CC=C(C)CC1
not listed: [19]
inactive: all other assays above

COc1cc(C(=O)NCCCCCC(=O)O)cc(OC)c1OC
inactive: all assays above
